Paper PMC5540273 (PLoS ONE, 2017)

How the values were obtained:
Conditions in all cases: concentration: 1 μM, replicates: in singlicate; n = 1
[1] = system: PAK4
[2] = system: PAK6
[3] = system: PAK7
[4] = system: T1, PCTK1
T1 construct: gene CDK16

[5] = system: T2, PCTK2
T2 construct: gene CDK17

[6] = system: T3, PCTK3
T3 construct: gene CDK18

[7] = system: PDGFRA
[8] = system: PDGFRB
[9] = system: PDPK1
[10] = system: PFTAIRE2
[11] = system: T4, PFTK1
T4 construct: gene CDK14

[12] = system: PHKG1
[13] = system: PHKG2
[14] = system: PIK3C2B
[15] = system: PIK3C2G
[16] = system: PIK3CA
[17] = system: PIK3CB
[18] = system: PIK3CD
[19] = system: PIK3CG
[20] = system: T5, PIK4CB
T5 construct: gene PI4KB
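Also: KINOMEscan kinase panel screen.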

O=C(NCCCN1CCOCC1)c1cccc(Nc2nccc(Nc3ccc(Oc4ccccc4)cc3)n2)c1 [GW663929]
%Inh [1]: 9%
%Inh [2]: 7%
%Inh [3]: 12%
%Inh [4]: 0%
%Inh [5]: 22%
%Inh [6]: 12%
%Inh [7]: 46%
%Inh [8]: 99.6%
%Inh [9]: 9%
%Inh [10]: 18%
%Inh [11]: 43%
%Inh [12]: 0%
%Inh [13]: 14%
%Inh [14]: 6%
%Inh [15]: 0%
%Inh [16]: 12%
%Inh [17]: 18%
%Inh [18]: 7%
%Inh [19]: 11%
%Inh [20]: 21%

Cl.Oc1cccc(Nc2ccnc3cc(-c4ccncc4)ccc23)c1 [GW494601]
%Inh [1]: 0%
%Inh [2]: 0%
%Inh [3]: 14%
%Inh [4]: 0%
%Inh [5]: 0%
%Inh [6]: 18%
%Inh [7]: 98.5%
%Inh [8]: 99.5%
%Inh [9]: 0%
%Inh [10]: 2%
%Inh [11]: 12%
%Inh [12]: 0%
%Inh [13]: 0%
%Inh [14]: 13%
%Inh [15]: 2%
%Inh [16]: 0%
%Inh [17]: 0%
%Inh [18]: 22%
%Inh [19]: 0%
%Inh [20]: 0%

COc1cc2ncn(-c3cc(OCc4sccc4Cl)c(C(N)=O)s3)c2cc1OC [GSK448459]
%Inh [1]: 0%
%Inh [2]: 6%
%Inh [3]: 0%
%Inh [4]: 4%
%Inh [5]: 0%
%Inh [6]: 13%
%Inh [7]: 25%
%Inh [8]: 76%
%Inh [9]: 0%
%Inh [10]: 0%
%Inh [11]: 12%
%Inh [12]: 0%
%Inh [13]: 0%
%Inh [14]: 15%
%Inh [15]: 0%
%Inh [16]: 0%
%Inh [17]: 0%
%Inh [18]: 30%
%Inh [19]: 35%
%Inh [20]: 0%

COc1ccc(CNC(=O)NC2CCN(c3ccnc(Nc4ccc(OC)cc4)n3)C2)cc1 (centres unmarked) [GSK1379727]
%Inh [1]: 0%
%Inh [2]: 0%
%Inh [3]: 1%
%Inh [4]: 0%
%Inh [5]: 0%
%Inh [6]: 4%
%Inh [7]: 0%
%Inh [8]: 20%
%Inh [9]: 0%
%Inh [10]: 7%
%Inh [11]: 9%
%Inh [12]: 0%
%Inh [13]: 0%
%Inh [14]: 0%
%Inh [15]: 0%
%Inh [16]: 0%
%Inh [17]: 0%
%Inh [18]: 26%
%Inh [19]: 0%
%Inh [20]: 2%

NCC(NC(=O)c1cc(-c2cn[nH]c2)c(-c2ccnc3[nH]ccc23)s1)c1ccccc1.O=C(O)C(F)(F)F.O=C(O)C(F)(F)F (centres unmarked) [GSK1325775]
%Inh [1]: 50%
%Inh [2]: 74%
%Inh [3]: 74%
%Inh [4]: 15%
%Inh [5]: 9%
%Inh [6]: 0%
%Inh [7]: 26%
%Inh [8]: 61%
%Inh [9]: 0%
%Inh [10]: 17%
%Inh [11]: 21%
%Inh [12]: 18%
%Inh [13]: 26%
%Inh [14]: 0%
%Inh [15]: 0%
%Inh [16]: 0%
%Inh [17]: 0%
%Inh [18]: 24%
%Inh [19]: 3%
%Inh [20]: 26%

O=c1cc(N2CCOCC2)nc2n(Cc3cccc4ccccc34)ccn12 [GSK2333389]
%Inh [1]: 0%
%Inh [2]: 0%
%Inh [3]: 0%
%Inh [4]: 2%
%Inh [5]: 0%
%Inh [6]: 7%
%Inh [7]: 0%
%Inh [8]: 6%
%Inh [9]: 10%
%Inh [10]: 29%
%Inh [11]: 0%
%Inh [12]: 2%
%Inh [13]: 0%
%Inh [14]: 0%
%Inh [15]: 0%
%Inh [16]: 0%
%Inh [17]: 99.7%
%Inh [18]: 89%
%Inh [19]: 3%
%Inh [20]: 6%

CCc1nc(-c2cccc(C)c2)c(-c2ccnc(NCc3ccccc3)c2)s1
%Inh [1]: 22%
%Inh [2]: 11%
%Inh [3]: 0%
%Inh [4]: 0%
%Inh [5]: 13%
%Inh [6]: 0%
%Inh [7]: 30%
%Inh [8]: 39%
%Inh [9]: 3%
%Inh [10]: 7%
%Inh [11]: 1%
%Inh [12]: 0%
%Inh [13]: 22%
%Inh [14]: 0%
%Inh [15]: 18%
%Inh [16]: 0%
%Inh [17]: 16%
%Inh [18]: 0%
%Inh [19]: 0%
%Inh [20]: 0%

CN(C(=O)c1ccc(-c2cc(-c3c[nH]nc3-c3ccccn3)ccn2)cc1)C1CCOCC1 [GW810083]
%Inh [1]: 28%
%Inh [2]: 0%
%Inh [3]: 16%
%Inh [4]: 0%
%Inh [5]: 0%
%Inh [6]: 0%
%Inh [7]: 4%
%Inh [8]: 0%
%Inh [9]: 0%
%Inh [10]: 29%
%Inh [11]: 0%
%Inh [12]: 1%
%Inh [13]: 12%
%Inh [14]: 0%
%Inh [15]: 10%
%Inh [16]: 0%
%Inh [17]: 0%
%Inh [18]: 1%
%Inh [19]: 32%
%Inh [20]: 40%

O=c1cc(N2CCOCC2)nc2n(Cc3cccc(F)c3)ccn12 [GSK2297430]
%Inh [1]: 0%
%Inh [2]: 0%
%Inh [3]: 0%
%Inh [4]: 5%
%Inh [5]: 0%
%Inh [6]: 27%
%Inh [7]: 0%
%Inh [8]: 12%
%Inh [9]: 32%
%Inh [10]: 7%
%Inh [11]: 12%
%Inh [12]: 0%
%Inh [13]: 0%
%Inh [14]: 0%
%Inh [15]: 0%
%Inh [16]: 0%
%Inh [17]: 99%
%Inh [18]: 6%
%Inh [19]: 0%
%Inh [20]: 0%

Cc1cccc(Cn2ccn3c(=O)cc(N4CCOCC4)nc23)c1 [GSK2297542]
%Inh [1]: 25%
%Inh [2]: 53%
%Inh [3]: 22%
%Inh [4]: 6%
%Inh [5]: 16%
%Inh [6]: 19%
%Inh [7]: 0%
%Inh [8]: 40%
%Inh [9]: 11%
%Inh [10]: 27%
%Inh [11]: 15%
%Inh [12]: 1%
%Inh [13]: 8%
%Inh [14]: 4%
%Inh [15]: 0%
%Inh [16]: 12%
%Inh [17]: 100%
%Inh [18]: 52%
%Inh [19]: 10%
%Inh [20]: 0%

Cc1c(Cn2c(C)nn3c(=O)cc(N4CCOC(C)C4)nc23)cccc1C(F)(F)F (centres unmarked) [GSK2344444]
%Inh [1]: 0%
%Inh [2]: 0%
%Inh [3]: 0%
%Inh [4]: 6%
%Inh [5]: 0%
%Inh [6]: 8%
%Inh [7]: 0%
%Inh [8]: 18%
%Inh [9]: 8%
%Inh [10]: 16%
%Inh [11]: 48%
%Inh [12]: 0%
%Inh [13]: 0%
%Inh [14]: 31%
%Inh [15]: 24%
%Inh [16]: 5%
%Inh [17]: 97.4%
%Inh [18]: 92.7%
%Inh [19]: 64%
%Inh [20]: 0%

Nc1nc(-c2ccc3c(N)n[nH]c3c2)cc(N2CCCC2)n1 [GSK2227430]
%Inh [1]: 0%
%Inh [2]: 0%
%Inh [3]: 5%
%Inh [4]: 0%
%Inh [5]: 0%
%Inh [6]: 0%
%Inh [7]: 0%
%Inh [8]: 18%
%Inh [9]: 67%
%Inh [10]: 6%
%Inh [11]: 0%
%Inh [12]: 0%
%Inh [13]: 0%
%Inh [14]: 0%
%Inh [15]: 0%
%Inh [16]: 0%
%Inh [17]: 0%
%Inh [18]: 0%
%Inh [19]: 0%
%Inh [20]: 14%

Cc1nnc(-c2ccc3occ(-c4ccc(C(C)O)cc4)c3c2)o1 (centres unmarked)
%Inh [1]: 10%
%Inh [2]: 11%
%Inh [3]: 1%
%Inh [4]: 18%
%Inh [5]: 11%
%Inh [6]: 1%
%Inh [7]: 0%
%Inh [8]: 8%
%Inh [9]: 0%
%Inh [10]: 0%
%Inh [11]: 1%
%Inh [12]: 9%
%Inh [13]: 16%
%Inh [14]: 18%
%Inh [15]: 23%
%Inh [16]: 9%
%Inh [17]: 18%
%Inh [18]: 0%
%Inh [19]: 25%
%Inh [20]: 0%

O=c1cc(N2CCOCC2)nc2n(Cc3cccc(Cl)c3Cl)c(C3CC3)nn12 [GSK2358994]
%Inh [1]: 0%
%Inh [2]: 13%
%Inh [3]: 0%
%Inh [4]: 0%
%Inh [5]: 0%
%Inh [6]: 3%
%Inh [7]: 0%
%Inh [8]: 2%
%Inh [9]: 14%
%Inh [10]: 0%
%Inh [11]: 0%
%Inh [12]: 8%
%Inh [13]: 0%
%Inh [14]: 70%
%Inh [15]: 64%
%Inh [16]: 8%
%Inh [17]: 100%
%Inh [18]: 82%
%Inh [19]: 45%
%Inh [20]: 0%

Fc1ccc(-c2ncn(CCCN3CCOCC3)c2-c2ccccn2)cc1 [SB-211742]
%Inh [1]: 0%
%Inh [2]: 8%
%Inh [3]: 0%
%Inh [4]: 0%
%Inh [5]: 2%
%Inh [6]: 0%
%Inh [7]: 0%
%Inh [8]: 0%
%Inh [9]: 0%
%Inh [10]: 20%
%Inh [11]: 0%
%Inh [12]: 50%
%Inh [13]: 0%
%Inh [14]: 0%
%Inh [15]: 0%
%Inh [16]: 0%
%Inh [17]: 0%
%Inh [18]: 0%
%Inh [19]: 0%
%Inh [20]: 0%

N#Cc1ccc(-c2cc(-c3c[nH]nc3-c3ccccn3)ccn2)cc1 [GW693028]
%Inh [1]: 0%
%Inh [2]: 0%
%Inh [3]: 11%
%Inh [4]: 0%
%Inh [5]: 0%
%Inh [6]: 33%
%Inh [7]: 0%
%Inh [8]: 7%
%Inh [9]: 0%
%Inh [10]: 0%
%Inh [11]: 19%
%Inh [12]: 0%
%Inh [13]: 0%
%Inh [14]: 0%
%Inh [15]: 0%
%Inh [16]: 0%
%Inh [17]: 0%
%Inh [18]: 0%
%Inh [19]: 0%
%Inh [20]: 0%

CN1c2ccc(CNc3ccc(F)cc3)cc2-c2c(cnn2C)S1(=O)=O
%Inh [1]: 0%
%Inh [2]: 0%
%Inh [3]: 0%
%Inh [4]: 0%
%Inh [5]: 0%
%Inh [6]: 0%
%Inh [7]: 0%
%Inh [8]: 0%
%Inh [9]: 12%
%Inh [10]: 0%
%Inh [11]: 0%
%Inh [12]: 0%
%Inh [13]: 0%
%Inh [14]: 19%
%Inh [15]: 41%
%Inh [16]: 0%
%Inh [17]: 0%
%Inh [18]: 0%
%Inh [19]: 0%
%Inh [20]: 0%

O=C(c1ccc(-c2cc(-c3c[nH]nc3-c3ccccn3)ccn2)cc1)N1CCOCC1 [GW812171]
%Inh [1]: 6%
%Inh [2]: 0%
%Inh [3]: 0%
%Inh [4]: 0%
%Inh [5]: 0%
%Inh [6]: 0%
%Inh [7]: 0%
%Inh [8]: 0%
%Inh [9]: 0%
%Inh [10]: 0%
%Inh [11]: 20%
%Inh [12]: 1%
%Inh [13]: 0%
%Inh [14]: 0%
%Inh [15]: 0%
%Inh [16]: 29%
%Inh [17]: 0%
%Inh [18]: 0%
%Inh [19]: 0%
%Inh [20]: 8%

COCCNC(=O)c1ccc(-c2cc(C(=O)NC3CC3)cc(F)c2C)cc1 [GW868318]
%Inh [1]: 20%
%Inh [2]: 18%
%Inh [3]: 24%
%Inh [4]: 8%
%Inh [5]: 0%
%Inh [6]: 20%
%Inh [7]: 32%
%Inh [8]: 51%
%Inh [9]: 8%
%Inh [10]: 0%
%Inh [11]: 18%
%Inh [12]: 6%
%Inh [13]: 0%
%Inh [14]: 0%
%Inh [15]: 38%
%Inh [16]: 28%
%Inh [17]: 49%
%Inh [18]: 42%
%Inh [19]: 29%
%Inh [20]: 40%
